Test results as given in PubChem BioAssay (Tox21).
Records with an inconclusive call do not appear. The source made the active and inactive calls. Calls follow the shape of the dose curve; as a rule, active = well fitted cell-killing curve with a large enough effect in the repeat runs; inconclusive = weak or mixed curves; inactive = no such curve, though single readings can be large or run the other way. Residues, ends and D or L forms follow the SMILES beside them.

Assay: qHTS assay to identify small molecule agonists of the peroxisome proliferator-activated receptor delta (PPARd) signaling pathway - cell viability counter screen (AID 743211); also: nearly all actives have a fitted effect of over 55% in size
Details: PPARd-bla HEK293H viability, CellTiter-Glo luminescence, 17 h; series mostly up to 62.6 µM
Text: U.S. Tox21 Program National Center for Advancing Translational Sciences [NCATS] NIH Chemical Genomics Center [NCGC] U.S. Environmental Protection Agency [EPA] National Institutes of Environmental Health Sciences [NIEHS] National Toxicology Program [NTP] U.S. Food and Drug Administration [FDA] Tox21 Assay Overview: The peroxisome proliferator-activated receptors (PPARs) are lipid-activated transcription factors of the nuclear receptor superfamily with three distinct subtypes namely PPAR alpha, PPAR delta (PPARd) and PPAR gamma. All these subtypes heterodimerizes with Retinoid X receptor (RXR) and have different physiological functions. […] To identify the compounds that activate PPAR-delta signaling, GeneBLAzer PPAR delta UAS-bla HEK293H cell line (Invitrogen, Carlsbad, CA, USA) containing a beta-lactamase reporter gene under the control of an Upstream Activator Sequence (UAS) was used to screen the Tox21 compound library. The cytotoxicity of the Tox21 compound library against the PPARd-bla cell line was tested in parallel by measuring the cell viability using CellTiter-Glo assay (Promega, Madison, WI) in the same wells.
Tox21 Assay Protocol Summary: PPARd-bla cells were dispensed at 3000 cells/6uL/well in 1536-well black wall/clear bottom plates using a Multidrop Combi (Thermo Fisher Scientific, Waltham, MA) dispenser. After the assay plates were incubated at 37 C and 5% CO2 for 5 h, 23 nL of compounds dissolved in DMSO, positive controls or DMSO only was transferred to the assay plate by a Pintool station (Kalypsys, San Diego, CA). The assay plates were incubated at 37C for 17 h. After 1 uL of LiveBLAzerTM B/G FRET substrate was added using a Bioraptr Flying Reagent Dispenser (FRD) workstation (Beckman Coulter, Indianapolis, IN, USA), the plates were incubated at room temperature for 2 h, and fluorescence intensity was measured by an Envision plate reader (PerkinElmer, Shelton, CT). For cell viability readout that measures cytotoxicity, 3 ul/well of CellTiter-Glo reagent was added into the assay plates using a Bioraptr FRD. After 30 min incubation at room temperature, the luminescence intensity in the plates was measured using a ViewLux plate reader (PerkinElmer).
With `Cc1cn([C@H]2C[C@H](N=[N+]=[N-])[C@@H](CO)O2)c(=O)[nH]c1=O` the outcome was “inactive”. With `Nc1ccn([C@H]2CC[C@@H](CO)O2)c(=O)n1` the outcome was “inactive”. For `CCCN(CCC)S(=O)(=O)c1ccc(C(=O)O)cc1`, the outcome was “inactive”. With `CNC[C@H](O)c1cccc(O)c1` the outcome was “inactive”. In the case of `COC(=O)[C@H](Cc1ccccc1)NC(=O)[C@@H](N)CC(=O)O` (H-Asp-Phe-OMe), the outcome was “inactive”. For `CCCCC1C(=O)N(c2ccccc2)N(c2ccccc2)C1=O`, the outcome was “inactive”. In the case of `O=C(O)c1cccnc1`, the outcome was “inactive”. With `N=C(N)c1ccc(OCCCCCOc2ccc(C(=N)N)cc2)cc1` the outcome was “inactive”. With `O=C(c1ccccc1)C(O)c1ccccc1` (stereo not given) the outcome was “inactive”. With `O=C(C1CCCCC1)N1CC(=O)N2CCc3ccccc3C2C1` (stereo not given) the outcome was “inactive”. For `NC(=O)c1cnccn1`, the outcome was “inactive”. For `O=c1ccc2ccccc2o1`, the outcome was “inactive”. For `O=C1NC(=O)c2ccccc21`, the outcome was “inactive”. With `C1N2CN3CN1CN(C2)C3` the outcome was “inactive”. For `CCOc1ccc(NC(=O)CC(C)O)cc1` (stereo not given), the outcome was “inactive”. In the case of `NC(N)=NC(=O)c1nc(Cl)c(N)nc1N`, the outcome was “inactive”. In the case of `CCC1(c2ccccc2)C(=O)NCNC1=O`, the outcome was “inactive”. With `NC(=O)c1ccccc1O` the outcome was “inactive”. For `Cn1cc[nH]c1=S`, the outcome was “inactive”. With `CCCNC(=O)NS(=O)(=O)c1ccc(Cl)cc1` the outcome was “inactive”. For `Nc1ccc(S(=O)(=O)Nc2nccs2)cc1`, the outcome was “inactive”. In the case of `Cc1ccc(C)c(OCCCC(C)(C)C(=O)O)c1`, the outcome was “inactive”. With `CC(O)CN(CCN(CC(C)O)CC(C)O)CC(C)O` (stereo not given) the outcome was “inactive”. With `CC(O)CO` (stereo not given) the outcome was “inactive”. In the case of `CCCC(CCC)C(=O)O`, the outcome was “inactive”. For `O=C(O)/C=C\C(=O)O`, the outcome was “inactive”. For `CCCCOC(=O)CC(CC(=O)OCCCC)(OC(C)=O)C(=O)OCCCC`, the outcome was “inactive”. In the case of `COc1ccc2[nH]cc(CCNC(C)=O)c2c1`, the outcome was “inactive”. For `C[C@]12C=CC(=O)C=C1CC[C@@H]1[C@@H]2[C@@H](O)C[C@@]2(C)[C@H]1CC[C@]2(O)C(=O)CO`, the outcome was “inactive”. With `O=S(=O)(O)c1ccc2cc(O)ccc2c1` the outcome was “inactive”. With `NS(=O)(=O)c1cc(C(=O)O)c(NCc2ccco2)cc1Cl` the outcome was “inactive”. In the case of `CCCCCCCCCCCCCCCC(=O)O`, the outcome was “inactive”. In the case of `CC1(C)[C@@H]2CC[C@@]1(C)C(=O)C2`, the outcome was “inactive”. For `O=C(O)c1cccc([N+](=O)[O-])c1`, the outcome was “inactive”. With `O=C(O)CCC(=O)O` the outcome was “inactive”. With `CC(O)C(=O)O` (stereo not given) the outcome was “inactive”. For `NC(N)=O`, the outcome was “inactive”. With `NC(=O)NC1NC(=O)NC1=O` (stereo not given) the outcome was “inactive”. For `CC(=O)NS(=O)(=O)c1ccc(N)cc1`, the outcome was “inactive”. For `Nc1ccc(C(=O)O)cc1`, the outcome was “inactive”.
